Data: publication PMC12864922, “TDP-43 directly inhibits mRNA accumulation in neurites through modulation of mRNA stability”
Numbering of substitutions follows the chain as printed. Whole data set: some 9,900 sequences, median “r (bound/input frequency ratio)” near 0.7, cut for the highest 2% near 6.5. For the sample, the highest values were picked, then their nearest neighbours and some sequences at random.

B1: ENSMUSG00000061578.324|Ksr2|150:154 (ssRNA)
RNA: GGGAGUUCUACAGUCCGACGAUCGCUUCGAUAUCCGCAUGCUAGUAGCUCAAUGACCCAGUGGGUCACAGUUCUAGGCGCUCCAAGGAAGCCAGGGGAGGGGGACUCCUCAGGAAGGAGUGACCAGUCACCUGCCUCCCAGGGUUCUGCCUUGCCCUUAAGCUAGGGUCCUUCAAGCAUCCACAGACUUAGACACACGUGGUAACAUGCUUGUAAUCCUGGCACUCUGGAGGCUGAGGCAGGAGGAUAACAAGUCUAGACUAUAUAUGAUUUCUGAGGGUCUGUUAGUGAAUAAGUACCUGGACUCUUGCGGUCGCACUAGUGUGGAAUUCUCGGGUGUCAAGG
B2: ENSMUSG00000032194.276|Kank2 (ssRNA)
RNA: GGGAGUUCUACAGUCCGACGAUCGCUUCGAUAUCCGCAUGCUAGAAUAGAUGGAUGGAUGAAUGAACAGAUAGAUGAAUGGAUGGAUGGACAGGUGGGUGGAUGGAUGGGUGGACGGAUGAGUGUGGGGUGGGUGGAUGGAUAAAUGAGCAAUGGAUGAGAAACUGGGUUGGCUGGUGGGUAGAUGUCAUGAUGGAGUCUUUGCACGUGUAUGAAACAGAAAACCAAACUUCAGGACAGACAGCUGCUGGUGUCUCUGGAUGCUCACAGCCUAGGGCACAUUUGAAAGGUCGUGCUCUGAGCUCUCUUGCGGUCGCACUAGUGUGGAAUUCUCGGGUGUCAAGG
B3: ENSMUSG00000032194.275|Kank2 (ssRNA)
RNA: GGGAGUUCUACAGUCCGACGAUCGCUUCGAUAUCCGCAUGCUAAUAAAUGAAUAGAUGGAUGGAUGAAUGAACAGAUAGAUGAAUGGAUGGAUGGACAGGUGGGUGGAUGGAUGGGUGGACGGAUGAGUGUGGGGUGGGUGGAUGGAUAAAUGAGCAAUGGAUGAGAAACUGGGUUGGCUGGUGGGUAGAUGUCAUGAUGGAGUCUUUGCACGUGUAUGAAACAGAAAACCAAACUUCAGGACAGACAGCUGCUGGUGUCUCUGGAUGCUCACAGCCUAGGGCACAUUUGAAAGGUCGUGCUCCUCUUGCGGUCGCACUAGUGUGGAAUUCUCGGGUGUCAAGG
B4: ENSMUSG00000032194.274|Kank2|91:95;178:182 (ssRNA)
RNA: GGGAGUUCUACAGUCCGACGAUCGCUUCGAUAUCCGCAUGCUAGGAUGCAUAAAUGAAUAGAUGGAUGGAUGAAUGAACAGAUAGAUGAAUGGAUGGAUGGACAGGUGGGUGGAUGGAUGGGUGGACGGAUGACACACGGGUGGGUGGAUGGAUAAAUGAGCAAUGGAUGAGAAACUGGGUUGGCUGGUGGGUAGAUGUCAUGAUGGAGUCUUUGCACGUCAUACAAACAGAAAACCAAACUUCAGGACAGACAGCUGCUGGUGUCUCUGGAUGCUCACAGCCUAGGGCACAUUUGAAAGGUCCUCUUGCGGUCGCACUAGUGUGGAAUUCUCGGGUGUCAAGG
B5: ENSMUSG00000032194.272|Kank2|103:107;190:194 (ssRNA)
RNA: GGGAGUUCUACAGUCCGACGAUCGCUUCGAUAUCCGCAUGCUAGGGUGGGUGGAUGGAUGCAUAAAUGAAUAGAUGGAUGGAUGAAUGAACAGAUAGAUGAAUGGAUGGAUGGACAGGUGGGUGGAUGGAUGGGUGGACGGAUGACACACGGGUGGGUGGAUGGAUAAAUGAGCAAUGGAUGAGAAACUGGGUUGGCUGGUGGGUAGAUGUCAUGAUGGAGUCUUUGCACGUCAUACAAACAGAAAACCAAACUUCAGGACAGACAGCUGCUGGUGUCUCUGGAUGCUCACAGCCUAGGGCACCUCUUGCGGUCGCACUAGUGUGGAAUUCUCGGGUGUCAAGG
B6: ENSMUSG00000032194.273|Kank2|97:101;184:188 (ssRNA)
RNA: GGGAGUUCUACAGUCCGACGAUCGCUUCGAUAUCCGCAUGCUAGUGGAUGGAUGCAUAAAUGAAUAGAUGGAUGGAUGAAUGAACAGAUAGAUGAAUGGAUGGAUGGACAGGUGGGUGGAUGGAUGGGUGGACGGAUGACACACGGGUGGGUGGAUGGAUAAAUGAGCAAUGGAUGAGAAACUGGGUUGGCUGGUGGGUAGAUGUCAUGAUGGAGUCUUUGCACGUCAUACAAACAGAAAACCAAACUUCAGGACAGACAGCUGCUGGUGUCUCUGGAUGCUCACAGCCUAGGGCACAUUUGACUCUUGCGGUCGCACUAGUGUGGAAUUCUCGGGUGUCAAGG
B7: ENSMUSG00000032194.277|Kank2 (ssRNA)
RNA: GGGAGUUCUACAGUCCGACGAUCGCUUCGAUAUCCGCAUGCUAAUGGAUGGAUGAAUGAACAGAUAGAUGAAUGGAUGGAUGGACAGGUGGGUGGAUGGAUGGGUGGACGGAUGAGUGUGGGGUGGGUGGAUGGAUAAAUGAGCAAUGGAUGAGAAACUGGGUUGGCUGGUGGGUAGAUGUCAUGAUGGAGUCUUUGCACGUGUAUGAAACAGAAAACCAAACUUCAGGACAGACAGCUGCUGGUGUCUCUGGAUGCUCACAGCCUAGGGCACAUUUGAAAGGUCGUGCUCUGAGCUGAGCCCCUCUUGCGGUCGCACUAGUGUGGAAUUCUCGGGUGUCAAGG
B8: ENSMUSG00000032194.279|Kank2 (ssRNA)
RNA: GGGAGUUCUACAGUCCGACGAUCGCUUCGAUAUCCGCAUGCUAAUGAACAGAUAGAUGAAUGGAUGGAUGGACAGGUGGGUGGAUGGAUGGGUGGACGGAUGAGUGUGGGGUGGGUGGAUGGAUAAAUGAGCAAUGGAUGAGAAACUGGGUUGGCUGGUGGGUAGAUGUCAUGAUGGAGUCUUUGCACGUGUAUGAAACAGAAAACCAAACUUCAGGACAGACAGCUGCUGGUGUCUCUGGAUGCUCACAGCCUAGGGCACAUUUGAAAGGUCGUGCUCUGAGCUGAGCCCUGAGUUCCAGCCCUCUUGCGGUCGCACUAGUGUGGAAUUCUCGGGUGUCAAGG
B9: ENSMUSG00000032194.278|Kank2 (ssRNA)
RNA: GGGAGUUCUACAGUCCGACGAUCGCUUCGAUAUCCGCAUGCUAGGAUGAAUGAACAGAUAGAUGAAUGGAUGGAUGGACAGGUGGGUGGAUGGAUGGGUGGACGGAUGAGUGUGGGGUGGGUGGAUGGAUAAAUGAGCAAUGGAUGAGAAACUGGGUUGGCUGGUGGGUAGAUGUCAUGAUGGAGUCUUUGCACGUGUAUGAAACAGAAAACCAAACUUCAGGACAGACAGCUGCUGGUGUCUCUGGAUGCUCACAGCCUAGGGCACAUUUGAAAGGUCGUGCUCUGAGCUGAGCCCUGAGUUCUCUUGCGGUCGCACUAGUGUGGAAUUCUCGGGUGUCAAGG
B10: ENSMUSG00000032194.274|Kank2 (ssRNA)
RNA: B4 RNA with C134G, A135U, C136G, A137U, C138G, C221G, A222U, U223A, A224U, C225G

Each binder was assayed against TDP-43 (Homo sapiens, UniProt Q13148 1-414) (assay: RNA Bind-n-Seq with designed 260-mer pool; 25 mM Tris-HCl, 150 mM KCl, 3 mM MgCl2, BSA (printed 500 mg/mL), 20 units/mL SUPERase IN; pH not stated; 500 nM RNA pool, 1 h, 4 C; TDP-43 5, 50, 500 nM; high values mean tight binding). Settings: protein: recombinant; tags: SBP (GST cleaved off with PreScission; pGEX-GST-SBP).
Method in brief: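 The incubation lasted 1 h at 4 °C and used 500 nM of an in vitro-transcribed 260-nt 3′ UTR oligo pool with recombinant SBP-tagged TDP-43 at 5, 50 or 500 nM immobilized on streptavidin beads. It took place in 25 mM Tris-HCl, 150 mM KCl, 3 mM MgCl2, BSA and SUPERase IN. Bound RNA was washed, eluted with biotin, converted to cDNA, PCR-amplified and sequenced to give R, each oligo's normalized abundance in the bound sample divided by that in input. Two independent protein batches provided the duplicates.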

TDP-43, sequence (Q13148 whole entry): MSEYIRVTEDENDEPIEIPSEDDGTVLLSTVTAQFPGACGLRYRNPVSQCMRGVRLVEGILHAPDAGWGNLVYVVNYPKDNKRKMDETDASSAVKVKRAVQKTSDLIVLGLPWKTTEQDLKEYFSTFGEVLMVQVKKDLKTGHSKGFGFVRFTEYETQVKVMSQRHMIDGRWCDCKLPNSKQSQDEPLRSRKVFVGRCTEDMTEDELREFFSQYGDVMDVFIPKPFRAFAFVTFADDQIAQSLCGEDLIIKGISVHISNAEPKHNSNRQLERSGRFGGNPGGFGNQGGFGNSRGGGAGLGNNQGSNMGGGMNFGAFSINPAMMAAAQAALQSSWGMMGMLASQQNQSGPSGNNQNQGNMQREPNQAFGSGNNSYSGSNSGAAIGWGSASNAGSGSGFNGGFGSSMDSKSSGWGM

Going from B1 to B2, the binding signal rises from 0.658 R (bound/input frequency ratio) to 6.02 R (bound/input frequency ratio).

Compared with B3, B4 is lower in binding signal: 7.07 R (bound/input frequency ratio) for the first, 5.59 R (bound/input frequency ratio) for the second.

First: B5
Second: B6
The binding signal of the first is lower: 5.68 R (bound/input frequency ratio) for the first, 6.83 R (bound/input frequency ratio) for the second.

Going from B7 to B8, the binding signal falls from 7.21 R (bound/input frequency ratio) to 5.39 R (bound/input frequency ratio).

First: B9
Second: B10
The binding signal of the first is lower: 5.8 R (bound/input frequency ratio) for the first, 6.07 R (bound/input frequency ratio) for the second.
